This is a sample that favours compounds with a hit; in the whole collection about 1.9% have one here.
EP2 antag = EP2 receptor (human) inhibition; P43116; inhibition, % at 25 µM; 260,000 compounds, 0.52% hits; C6 glioma cells expressing human EP2, cAMP TR-FRET; cells stimulated with saturating PGE2; AID 1422;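 active means percent inhibition above 40 after rounding to a whole number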;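 further: rat C6 glioma host cells with rolipram phosphodiesterase inhibitor present; the protocol text gives 20 µM as final concentration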
Target sequence (P43116 whole entry, looked up): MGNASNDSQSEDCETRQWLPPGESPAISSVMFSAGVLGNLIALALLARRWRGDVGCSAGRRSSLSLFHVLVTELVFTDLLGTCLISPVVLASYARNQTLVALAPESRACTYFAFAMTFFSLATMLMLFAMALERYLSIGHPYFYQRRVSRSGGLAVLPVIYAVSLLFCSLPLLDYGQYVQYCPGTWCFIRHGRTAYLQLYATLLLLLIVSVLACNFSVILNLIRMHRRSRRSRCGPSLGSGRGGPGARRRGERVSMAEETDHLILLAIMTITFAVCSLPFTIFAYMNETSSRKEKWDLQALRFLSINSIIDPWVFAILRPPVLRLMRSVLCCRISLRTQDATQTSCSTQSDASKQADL
S1P4 agonist = agonists of human S1P4 receptor | S1P4-expressing cell line, agonist reporter assay | activation, % at 4.98 µM | 220,000 compounds, 0.35% hits | AID 1509; in the data active means activation above about 11%;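 further: 0% = DMSO vehicle and 100% = reference agonist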
EP2 modulator = modulates human prostaglandin E2 receptor EP2 signaling; 260,000 compounds, 0.83% hits; P43116; induction, % at 25 µM; EP2-expressing cells, cAMP HTRF FRET, PGE2 co-stimulation; AID 940;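 active means compounds whose cAMP rise, as percent of the full-agonist control response, exceeds 60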;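 further: rat C6 glioma line stably carrying human EP2 under a CMV promoter; the protocol text gives 20 µM as final concentration; 100% = response of wells given 1 µM PGE2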
S1P3 antag = antagonists of human S1P3 receptor. Q99500. CHO S1P3 NFAT-BLA reporter, FRET fluorescence, antagonist mode. inhibition, % at 4.98 µM. 170,000 compounds, 0.27% hits;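 active means inhibition above the plate cutoff, the mean inhibition of test wells on that plate plus 3 SD, cut at about 28% in these data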;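 further: cells challenged with S1P at its EC80 of 0.8 µM; blue over green emission ratio from cleaved BLA substrate after 4 h stimulation; 0% = S1P-stimulated wells and 100% = unstimulated DMSO-only wells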
Pf gamet viab = inhibitors of late stage P. falciparum gametocyte viability; P. falciparum stage V gametocytes, ATP luminescence, 24 h; inhibition, % at 10.9 µM; 150,000 compounds, 0.065% hits;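 active means inhibition above the mean plus 3 SD of compounds within the control limits, set per campaign, cut at about 38% in these data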;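 further: 0% = DMSO wells and 100% = medium only without gametocytes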
S1P4 antag = human S1P4 receptor antagonism; O95977; S1P4-expressing cells, antagonist mode, reporter read-out; inhibition, % at 4.98 µM; 220,000 compounds, 0.26% hits; in the data active means inhibition above about 29%;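 further: 0% = wells stimulated with agonist and 100% = vehicle wells without agonist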
S1P4 antag cf = confirmation of human S1P4 receptor antagonists; shares compounds with S1P4 antag; S1P4-expressing cell line, antagonist mode, reporter read-out; inhibition, % at 4.98 µM; 520 compounds, 71% hits; in the data active means inhibition above about 30%
S1P1 antag = blocks human S1P1, counter-screen for S1P4 antagonists; cell-based S1P1 antagonist counterscreen, inhibition; inhibition, % at 4.98 µM; shares compounds with S1P4 antag; 520 compounds, 37% hits; in the data active means inhibition above about 40%;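 further: receptor stimulated with S1P near its EC80; 0% = agonist stimulated wells and 100% = vehicle only wells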
Target sequence (P21453 whole entry, looked up): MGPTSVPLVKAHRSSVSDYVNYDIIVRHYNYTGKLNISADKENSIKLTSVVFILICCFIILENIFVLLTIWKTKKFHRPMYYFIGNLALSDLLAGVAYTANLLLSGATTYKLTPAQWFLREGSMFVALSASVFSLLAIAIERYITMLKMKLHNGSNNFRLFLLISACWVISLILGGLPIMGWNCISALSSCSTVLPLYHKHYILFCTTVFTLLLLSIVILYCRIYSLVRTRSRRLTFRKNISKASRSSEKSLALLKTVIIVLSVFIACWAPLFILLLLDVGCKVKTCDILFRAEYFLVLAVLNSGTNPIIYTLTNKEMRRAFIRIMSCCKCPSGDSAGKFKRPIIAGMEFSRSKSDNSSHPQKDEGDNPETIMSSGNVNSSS
Starred values were filed as active, the others as inactive; · = no result given.

SMILES	EP2 antag	S1P4 agonist	EP2 modulator	S1P3 antag	Pf gamet viab	S1P4 antag	S1P4 antag cf	S1P1 antag
O=C(CSc1nc2ccccc2n1CC(=O)N1CCCC1)N1CCCCC1	4.5	·	12.0	·	·	·	·	·
CCc1ccccc1N(CC(=O)NC1CCCC1)C(=O)CCC(=O)Nc1nccs1	10.8	·	10.8	·	·	·	·	·
Cc1ccc(NC(=O)C2=C(c3ccccc3)S(=O)(=O)CCS2(=O)=O)cc1	36.6	-1.5	-87.1	0.5	7.0	45.2*	108.3*	5.4
O=C(NCc1ccccc1)c1ccc(-c2ccccc2C(F)(F)F)o1	7.9	1.6	13.1	-21.4	-65.1	19.6	·	·
CN(c1ccccc1)c1ccc(/C=C/[N+](=O)[O-])cc1	13.3	2.5	-70.6	-17.4	4.3	55.5*	119.4*	66.5*
CCC(CN1CCC(C)CC1)NC(=O)Cc1nn(CC)c(=O)c2ccccc12 (stereo not drawn)	4.4	·	-3.5	·	·	·	·	·
COc1ccc(CCNC(=O)c2ccco2)cc1OC	1.6	-1.9	-5.9	-20.1	10.3	1.9	·	·
Cc1ccc2c(c1)N(Cc1ccccn1)C(=O)C(C)O2 (stereo not drawn)	5.8	1.0	10.8	-31.5	13.4	-29.8	·	·
O=S1(=O)C=C(Sc2nc3ccccc3s2)c2ccccc21	36.6	0.6	-39.2	6.3	·	54.8*	113.3*	58.9*
COCCCN1CCN(C2Cc3ccccc3Sc3ccc(Cl)cc32)CC1 (stereo not drawn)	11.2	0.4	22.8	-21.8	·	29.1*	-2.7	0.1
O=[N+]([O-])c1cnc(Sc2ccncn2)s1	69.7*	0.7	-43.7	11.4	14.4	35.0*	115.5*	111.6*
CCOC(=O)COc1ccc2ccccc2c1/C=C/[N+](=O)[O-]	37.5	-0.6	-32.5	9.0	-3.7	48.7*	120.0*	154.9*
CNC(=O)C1CCN(S(C)(=O)=O)CC1	12.6	·	-8.5	·	·	·	·	·
COc1ccc(C(=O)C(CN2CCOCC2)c2ccccc2)cc1F (stereo not drawn)	-5.2	-4.8	6.3	2.5	·	33.1*	45.5*	6.7
CCC(OC(=O)c1cccs1)C(=O)NCc1ccc(OC)cc1 (stereo not drawn)	9.4	·	14.4	·	·	·	·	·
C=C(C)CSc1nc2c(c(=O)n(C)c(=O)n2C)n1Cc1ccccc1	8.3	·	50.0	·	·	·	·	·
O=C(CCc1ccccc1F)N1CCCC(c2noc(-c3ccccn3)n2)C1 (stereo not drawn)	7.9	·	-22.3	·	·	·	·	·
CCc1ccc2[nH]c(=O)c(CN(Cc3ccccc3)C(=S)NC3CCCCC3)cc2c1	5.7	·	-69.5	·	·	·	·	·
CCOC(=O)C1=C(C)N=c2s/c(=C\c3ccc(O)c([N+](=O)[O-])c3)c(=O)n2C1c1ccccc1OC (stereo not drawn)	·	·	·	·	-8.1	·	·	·
Cc1cc(NC(=O)/C=C/c2ccccc2)c(C(C)C)cc1O	9.4	0.9	-40.9	8.2	9.9	93.7*	108.9*	13.3
Cc1cc2cc3c(cc2n2c(=O)n(CCN4CCCCC4)nc12)OCO3	·	·	-85.7	·	·	·	·	·
CN1CCN(C(=O)/C(=C/c2ccccc2)c2ccccc2)CC1	6.1	0.3	6.7	·	6.1	13.3	·	·
O=[N+]([O-])c1cc(S(=O)(=O)C(F)(F)F)ccc1Sc1nc2ccccc2[nH]1	9.3	-0.7	-2.8	·	-5.5	33.1*	109.7*	1.3
CCC(C)OC(=O)Cn1cnc2sc(C)c(-c3ccc(F)cc3)c2c1=O (stereo not drawn)	13.0	·	20.1	·	·	·	·	·
Cn1cccc1C(=O)NC(=O)COC(=O)C12CC3CC(CC(O)(C3)C1)C2	5.6	-2.6	-2.6	·	1.7	33.1*	2.6	4.7
SMILES	EP2 antag	S1P4 agonist	EP2 modulator	S1P3 antag	Pf gamet viab	S1P4 antag	S1P4 antag cf	S1P1 antag
O=C(Cn1ncc(Cl)c(Cl)c1=O)N1CCN(S(=O)(=O)c2ccc3ccccc3c2)CC1	20.5	-5.3	0.0	0.4	-30.3	40.5*	115.8*	68.9*
Fc1ccc(C(c2nnnn2C2CCCC2)N2CCOCC2)cc1 (stereo not drawn)	6.4	·	-41.0	·	·	·	·	·
COc1cccc(C2(NC(=O)c3nsc(Cl)c3Cl)CCCC2)c1	7.0	·	-78.8	·	·	·	·	·
CCN(CC)c1ccc(/C=c2\sc3nc4ccccc4n3c2=O)c(O)c1	3.9	5.5	-54.2	15.3	-12.4	37.4*	22.1	-25.1
CC(C)N(C(=O)COC(=O)c1ccccc1C(=O)c1ccc(Cl)c([N+](=O)[O-])c1)C(C)C	31.5	-1.2	12.3	-2.9	-1.6	30.9*	60.1*	46.3*
COc1cc(SC)ccc1C(=O)Nc1ccc(C)cc1C	5.8	-1.6	-5.7	11.0	·	34.1*	54.9*	15.1
CCOc1ccc(CN2CCN(CC(O)Cn3c4ccccc4c4ccccc43)CC2)cc1 (stereo not drawn)	12.2	-0.5	-40.8	-0.2	-17.1	42.3*	71.0*	82.9*
Cc1ccc(-c2nc(NC(=O)c3nn(C)cc3[N+](=O)[O-])sc2C)cc1	22.2	-8.4	-60.4	·	·	77.8*	115.0*	-9.6
CN1CCN(c2ccccc2NC(=O)c2ccc(F)cc2)CC1	1.1	0.9	-17.4	-1.6	-1.2	-7.4	·	·
COc1ccccc1C(c1nnnn1C(C)(C)C)N1CCCCCC1 (stereo not drawn)	9.8	-4.5	25.0	21.7	·	32.3*	0.5	-19.0
Cc1cccc(NS(=O)(=O)c2cccs2)n1	8.5	1.7	4.1	-19.1	8.4	-12.3	·	·
O=C(/C=C/c1cc(Br)ccc1O)c1ccco1	4.8	0.4	-31.5	-5.4	-8.1	54.8*	103.0*	55.5*
CN(CCC#N)C(=O)COC(=O)c1ccccc1C(=O)c1ccc(Cl)c([N+](=O)[O-])c1	5.5	-2.0	22.5	-5.8	-0.8	55.5*	111.7*	52.8*
Cc1cc(C)n(-c2cc(N3CCN(S(=O)(=O)c4ccc(Cl)cc4)CC3)ccc2[N+](=O)[O-])n1	5.5	-0.7	24.2	-3.3	26.3	60.1*	13.6	25.9
COc1cccc(/C(O)=C2/C(=O)C(=O)N(CCCN(C)C)C2c2cccnc2)c1 (stereo not drawn)	8.9	·	-4.5	·	·	·	·	·
CC(C(=O)N1CCC(c2ncncc2-c2ccncc2)CC1)c1ccccc1 (stereo not drawn)	·	·	-36.8	·	·	·	·	·
COc1cc2cc(CN(Cc3ccco3)S(=O)(=O)c3c(C)cc(C)cc3C)c(=O)[nH]c2cc1OC	9.4	·	20.2	·	·	·	·	·
CCN(C(=O)c1cnc(OC)cc1C(F)(F)F)c1ccc(Cl)cc1	11.8	1.5	-12.9	-0.3	-6.7	9.4	·	·
CCCCc1ccc(/C=C2\C(=O)c3ccccc3C(O)=C2C(=O)OCC)cc1	11.1	-1.0	32.5	·	·	35.6*	68.0*	21.5
CCOCCCn1c(=NC(C)=O)c(C(=O)OCC)cc2c(=O)n3ccccc3nc21	2.0	8.2	-4.5	-29.0	·	3.1	·	·
CCOC(=O)Cn1nc(C)c(NC(=O)COc2ccc([N+](=O)[O-])c(C)c2)c1C	5.3	0.9	-4.4	-9.2	-4.8	39.8*	2.4	23.6
CCCC(c1nnnn1CCc1ccccc1)N(Cc1cc2cccc(C)c2[nH]c1=O)C1CCCC1 (stereo not drawn)	5.4	·	42.6	·	·	·	·	·
CCN(CC)CCCOC(=O)C(c1ccccc1)c1ccccc1	12.5	0.2	-29.8	-4.6	·	-2.3	·	·
